Bioassay records from PubChem.
In the library only some 2.4% were active in any assay of this set; here they are far more common.
D2 ag-1: human D2 receptor agonism in beta-arrestin assay; P14416; DiscoveRx PathHunter D2 beta-arrestin, luminescence, 90 min; 100% = 57 uM dopamine signal; activation, % (test concentration not listed); hit rate 0.084% among 360,000; in the data active = activation above about 40%; inconclusive = between about 15% and that limit
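Agonist mode: compounds alone added to overnight-plated D2 PathHunter cells for 90 min at 37 C, with 57 uM final dopamine (EC100) defining full response. Beta-arrestin recruitment detected by chemiluminescent reagent, read after 1 h at ambient temperature.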
D2 ag-2: agonists of human D2 dopamine receptor | AID 485358 | hit rate 0.53% among 340,000 | activation, % at 2 µM | P14416 | HEK293 T-REx D2 cells, calcium flux agonist mode;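 active = activation over 3 SD above normal in the single-dose calcium agonist read, cut at about 30% in these data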; note: 0% is about no effect
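Tetracycline-induced HEK293 Trex cells with D2 receptor force-coupled to calcium signaling, plated overnight at 30 C and loaded with no-wash calcium dye. Calcium flux read kinetically for 180 s after compound addition; responses flag agonists.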
D2 antag: antagonists of human D2 dopamine receptor | P14416 | hit rate 2% among 340,000 | inhibition, % at 10 µM | HEK293 TREx D2 cells, calcium flux, dopamine EC80; in the data active = inhibition above about 30%; inactive = below that, where a call was filed; note: 0% is about no effect
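In this primary screen, negative modulation is detected by tracking calcium flux after an EC80 dopamine challenge in inducible HEK293 T-REx D2 cells preexposed to test compound for 180 s.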
D2 PAM-1: positive allosteric modulators of human D2 dopamine receptor | HEK293 T-REx D2, calcium flux, EC20 dopamine potentiation | P14416 | hit rate 0.34% among 340,000 | potentiation, % at 10 µM;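 active = potentiation over 3 SD above the plate norm, cut at about 30% in these data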; note: 0% is about no effect
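Potentiation of an EC20 dopamine calcium response is measured in a force-coupled, tetracycline-inducible Hek293 Trex D2 line. Compound-only kinetic reads over 180 s flag agonists before dopamine addition.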
D2 PAM-2: positive allosteric modulators of human D2 dopamine receptor. hit rate 0.23% among 360,000. DiscoveRx D2 beta-arrestin cells, luminescence, 90 min; 100% = 57 uM dopamine signal. P14416. potentiation, % (no concentration beside the values); in the data active = potentiation above about 50%; inconclusive = mostly about 30% to 49%
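PathHunter D2 cells, attached overnight at 37 deg C, received compound in DMSO plus dopamine at EC20 (50 nM final) for 90 min at 37 deg C. Beta-arrestin recruitment was read as luminescence after 1 h with detection reagent at ambient temperature.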
D3 arrestin ag: confirmation of human D3 dopamine receptor agonists, beta-arrestin. shares compounds with D2 ag-2. DiscoveRx D3 beta-arrestin cells, luminescence, 90 min. Potency, µM (highest dose often 76.9 µM), inactives show top-dose activation, most hits filed as activators. hit rate 4% among 2,300. AID 720506;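 note: potency is the fitted concentration of half-maximal effect; 100% = dopamine control response; nearly all actives have a fitted effect of over 70% in size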
Target sequence (P35462 whole entry, looked up): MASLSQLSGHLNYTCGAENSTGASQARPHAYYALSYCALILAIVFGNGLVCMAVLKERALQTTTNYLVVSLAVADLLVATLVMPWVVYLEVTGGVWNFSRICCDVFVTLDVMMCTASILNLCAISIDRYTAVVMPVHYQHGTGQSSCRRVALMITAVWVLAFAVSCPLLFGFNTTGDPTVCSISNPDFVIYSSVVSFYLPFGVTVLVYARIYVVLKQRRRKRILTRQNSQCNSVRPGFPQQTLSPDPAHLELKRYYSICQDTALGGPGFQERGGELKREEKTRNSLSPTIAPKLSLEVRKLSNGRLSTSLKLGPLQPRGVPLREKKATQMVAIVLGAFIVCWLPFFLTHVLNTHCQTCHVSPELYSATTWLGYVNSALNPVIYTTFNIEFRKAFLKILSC
D2 ag-3: D2 receptor agonism, beta-arrestin counterscreen. shares compounds with D2 ag-2. DiscoveRx PathHunter D2 beta-arrestin, luminescence, 90 min; response scale: percent relative to full dopamine signal. Potency, µM (top dose mostly 76.9 µM), inactives show at the top dose activation, actives largely listed as activators. hit rate 5.9% among 2,300; note: potency is the fitted concentration of half-maximal effect; % of control where 0% means no effect; nearly all actives have a fitted effect of over 70% in size
An asterisk follows results filed as active. Unless noted, calls come from the whole dose curve; as a rule, active = well fitted activation curve with a large enough effect; inconclusive = small, poorly fitted or top-dose-only effect; inactive = flat fitted curve, though single readings scatter.

What do the screens show for `Cc1ccc(NC(=O)c2cc(S(=O)(=O)N3CCc4ccccc43)cn2C)c(Cl)c1`?
D2 ag-2: 0; D2 PAM-1: 15

What do the screens show for `CN(Cc1cccc(F)c1)C(=O)c1cc(S(=O)(=O)N2CCOCC2)ccc1N1CCCC1`?
D2 ag-1: 2; D2 ag-2: 0; D2 antag: -27; D2 PAM-1: 0; D2 PAM-2: 2; D3 arrestin ag: -4%; D2 ag-3: -5%

Results for O=C(c1ccco1)N1CCN(Cc2cccc([N+](=O)[O-])c2)CC1 ?
D2 ag-1: -2; D2 ag-2: 37*; D2 antag: -2; D2 PAM-1: -14; D2 PAM-2: -3; D3 arrestin ag: -2%; D2 ag-3: 6%

What do the screens show for `CCOC(=O)c1cc(-c2ccc(OC)cc2)n(CCC(=O)Nc2cccc(C(C)=O)c2)c1C`?
D2 ag-2: 0; D2 PAM-1: 1

Results for COc1cccc(N2C(=O)CSC23C(=O)N(CC(=O)Nc2cccc(Cl)c2)c2ccccc23)c1 (stereo not drawn) ?
D2 ag-2: 0; D2 PAM-1: 5

How did CC1CCN(S(=O)(=O)c2ccc(NC(=O)CN3CCN(c4ccccc4)CC3)cc2)CC1 do in these assays?
D2 ag-1: inconclusive; D2 ag-2: 45*; D2 antag: 59*; D2 PAM-1: -29; D2 PAM-2: 9; D3 arrestin ag: 2.2µM*; D2 ag-3: inconclusive

How did CCCN(C(=O)Nc1cn(CC(C)C)c(=O)c2ccccc12)c1ccc(F)cc1 do in these assays?
D2 ag-2: 0; D2 PAM-1: 0

Results for CCc1ccc(OCC(O)CN2CCN(c3ccccc3)CC2)cc1 (stereo not drawn) ?
D2 ag-1: inconclusive; D2 ag-2: 74*; D2 antag: 109*; D2 PAM-1: -13; D2 PAM-2: -12; D3 arrestin ag: inconclusive; D2 ag-3: inconclusive

Results for CCCCn1c(SCC(=O)c2ccc(OC)c(OC)c2)nc2cc(S(N)(=O)=O)ccc21 ?
D2 ag-1: -1; D2 ag-2: 0; D2 antag: 14; D2 PAM-1: 3; D2 PAM-2: 2

What do the screens show for `COc1cc2c(cc1OC)-c1nnnn1C(C)(C)C2`?
D2 ag-1: 1; D2 ag-2: 0; D2 antag: -1; D2 PAM-1: -1; D2 PAM-2: -5

How did CCCN(CC(=O)Nc1ccccc1OC)C(=O)CSC(=S)N1CCCC1 do in these assays?
D2 ag-1: -5; D2 ag-2: 2; D2 antag: 0; D2 PAM-1: 1; D2 PAM-2: -4; D3 arrestin ag: 2%; D2 ag-3: -3%

Results for C=CCn1c(-c2sc3nc(C)cc(C)c3c2N)n[nH]c1=S ?
D2 ag-1: 3; D2 ag-2: -2; D2 antag: 32*; D2 PAM-1: 4; D2 PAM-2: 2; D3 arrestin ag: 13%; D2 ag-3: -13%

How did Cc1nnc(NC(=O)CCC(=O)N2CCN(CCOc3cccc4ccccc34)CC2)s1 do in these assays?
D2 ag-1: inconclusive; D2 ag-2: 55*; D2 antag: 52*; D2 PAM-1: -24; D2 PAM-2: -22; D3 arrestin ag: inconclusive; D2 ag-3: inconclusive
